From PubChem BioAssay (NCATS) come the findings set out here.

In experiment [1] the target is Lysosomal acid glucosylceramidase (Homo sapiens) (UniProt P04062). Kind of experiment: Glucocerebrosidase-p2 (AID 348; in the data active means potency below about 10 µM; further: potency means the concentration at half of the fitted maximal effect). Conditions: purified GBA, blue fluorogenic substrate, 40 min. The method, boiled down:
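Normal human glucocerebrosidase (0.2 nM) with blue fluorogenic substrate (80 uM final) in citrate/phosphate pH 5.9 with 10mM sodium taurocholate, 0.01% tween-20; 40 min RT, NaOH/glycine stop; fluorescence Ex 365/Em 440; AC50 from a titration from 0.6 nM upwards.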

A short description of experiment [2]: AP1 Signaling Pathway (AID 357; active means well fitted curve in either direction with a large enough effect, not every such curve was filed as active; further: on the % scale 0 is the no-effect control and ±100 the full control effect). Conditions: ME-180 AP-1-bla reporter, EGF-induced, beta-lactamase ratio, 5 h; at 7.69 µM (top of the series) unless noted. In short, it runs like this: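 In this screen, ME-180 cells in Opti-MEM with 0.5% dialyzed FBS received EC50 EGF and compound titrations for 5 h. AP-1 reporter beta-lactamase was detected via CCF4 ratio, giving AC50 for positive and negative modulators.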

For experiment [3], the target named is Cytochrome P450 1A2 (Homo sapiens) (UniProt P05177). Kind of experiment: p450-cyp1a2 (AID 410). Further: potency means the concentration at half of the fitted maximal effect.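 On activity change, negative = inhibition: -100% = full effect of reference inhibitor.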 As to conditions: recombinant CYP1A2, luciferin-ME demethylation, luminescence; series mostly up to 57 µM. In short, it runs like this:
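20nM CYP1A2, 100uM Luciferin-ME (=Km), 100mM KPO4; cpd 10 min RT; +NADPH regen, 60 min RT; stop/detect 20 min; luminescence. Normalized to furafylline 57 uM = full inhibition.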

A short description of experiment [4]: Stat Signaling Pathway (AID 446; active means well fitted curve in either direction with a large enough effect, not every such curve was filed as active;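 further: ME-180 cervical cancer cells given 40 pM IL-6 alongside compound; SIE-controlled beta-lactamase reporter measured as 460/530 nm FRET emission ratio; on the % scale 0 is the no-effect control and ±100 the full control effect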). As to conditions: ME-180 SIE beta-lactamase reporter, IL-6 stimulated, 5 h; at 7.69 µM (top of the series) unless noted. The method, boiled down: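 Emission at 460 and 530 nm (excitation 405 nm) reports SIE-controlled beta-lactamase in ME-180 cells. Cells received compound with 40 pM IL-6 for 5 hrs at 37 C; data scaled between 300 pM IL-6 and 125 nM JAK-inhibitor controls.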

For experiment [5], the target named is Glucocorticoid receptor (Homo sapiens) (UniProt P04150). Kind of experiment: GR-GFP Redistribution (AID 450;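 active means compounds whose dose series gives a full or clear partial fitted curve of increased nuclear translocation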; further: potency means the concentration at half of the fitted maximal effect). As to conditions: U2OS GR-GFP nuclear translocation, laser cytometry, 2 h.
Glucocorticoid receptor (Homo sapiens), sequence (P04150 whole entry, looked up): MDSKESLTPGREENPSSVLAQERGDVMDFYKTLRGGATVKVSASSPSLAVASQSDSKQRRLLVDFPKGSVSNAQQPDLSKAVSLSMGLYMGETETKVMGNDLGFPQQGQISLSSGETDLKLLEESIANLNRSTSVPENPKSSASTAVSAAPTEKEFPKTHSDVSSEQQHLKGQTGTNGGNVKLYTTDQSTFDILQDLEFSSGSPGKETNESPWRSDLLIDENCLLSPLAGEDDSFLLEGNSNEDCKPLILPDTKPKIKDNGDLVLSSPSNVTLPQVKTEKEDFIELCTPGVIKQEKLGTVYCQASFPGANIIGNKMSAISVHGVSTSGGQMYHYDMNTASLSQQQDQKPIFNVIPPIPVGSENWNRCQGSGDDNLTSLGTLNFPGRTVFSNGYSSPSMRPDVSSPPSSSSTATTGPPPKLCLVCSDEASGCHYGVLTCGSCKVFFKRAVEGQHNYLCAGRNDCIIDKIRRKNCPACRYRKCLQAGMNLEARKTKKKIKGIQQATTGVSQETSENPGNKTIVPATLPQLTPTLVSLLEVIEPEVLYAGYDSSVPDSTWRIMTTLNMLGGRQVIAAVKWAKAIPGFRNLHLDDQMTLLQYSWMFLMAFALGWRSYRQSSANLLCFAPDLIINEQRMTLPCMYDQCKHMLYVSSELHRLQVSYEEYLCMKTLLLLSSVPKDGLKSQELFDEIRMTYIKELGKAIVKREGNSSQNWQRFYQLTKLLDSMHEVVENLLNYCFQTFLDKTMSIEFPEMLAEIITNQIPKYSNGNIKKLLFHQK
The target is the same in experiment [6]. Kind of experiment: GR-EFC Redistribution (AID 451). Further: potency means the concentration at half of the fitted maximal effect. Conditions: CHO-K1 GR-EFC translocation, beta-gal luminescence, 2 h. In short, it runs like this:
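CHO-K1 cells stably expressing nuclear-localized β-gal enzyme acceptor and GR fused C-terminally to the enzyme donor fragment; ligand-driven nuclear translocation restores β-gal by complementation. Compounds titrated up to 46 uM final, 2 h at 37 °C; luminescence read.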

Experiment [7] addresses Mitogen-activated protein kinase 10 (Mus musculus) (UniProt Q61831). Kind of experiment: JNK3 AlphaScreen Assay (AID 530; active means well fitted curve in either direction with a large enough effect, not every such curve was filed as active;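 further: kinase came from lysate of stimulated human HepG2 cells; signal reports phosphorylation of biotinylated GST-cJun 1-79 at Ser73 with 10 µM ATP; on the % scale 0 is the no-effect control and ±100 the full control effect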). As to conditions: JNK3 lysate, c-Jun phosphorylation; series mostly up to 57.1 µM. The method, boiled down:
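Biotinylated GST-cJun(1-79) served as substrate for JNK3 in HepG2 lysates stimulated with IL-1beta and TNF-alpha. ATP was 10 uM final, pH 7.6. Ser73 phosphorylation was quantified by AlphaScreen (680 nm excitation).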
Background: In Alpha technology, singlet oxygen from a donor bead excites a nearby acceptor bead.

In experiment [8] the target is 3',5'-cyclic-AMP phosphodiesterase 4B (Homo sapiens) (UniProt Q07343). Kind of experiment: qHTS Assay for Inhibitors of PDE-IV (AID 607; active means well fitted activation curve with a large enough effect in the main read-out, with a control signal flat, not every such curve was filed as active; further: % of control where 0% means no effect). Conditions: HEK293 ACTOne CNG channel cells, membrane potential fluorescence; series mostly up to 22.9 µM. In short, it runs like this:
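The readout is membrane depolarisation from a cAMP-sensing CNG channel, detected with a potential dye at ex 535/em 590. Cells were HEK293-derived (endogenous PDE-IV) at 1000 cells/well, titrated up to 22.9 uM final.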

Experiment [9] deals with Cytochrome P450 3A4 (Homo sapiens) (UniProt P08684). Kind of experiment: qHTS Assay for Activators of Cytochrome P450 3A4 (AID 885; active means well fitted curve in the direction sought with a large enough effect; an effect the other way counts as inactive or inconclusive; further: nearly all actives have a fitted effect of over 65% in size; further: potency means the concentration at half of the fitted maximal effect). As to conditions: recombinant CYP3A4, Luciferin-PPXE luminescence, 60 min; series mostly up to 57.1 µM. In short, it runs like this:
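Activators are scored by enhanced luminescence from CYP3A4 conversion of luciferin-PPXE (25uM, equal to KM) to luciferin, after 60 min at RT with an NADPH-regenerating system.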
For orientation: qHTS replaces the single test concentration by a dilution series.

Experiment [10] in a line: qHTS Assay for Identification of Small Molecule Agonists for Hypoxia Response Element Signaling Pathway (AID 914; active means well fitted activation curve with a large enough effect in the signal ratio, with a control signal flat, not every such curve was filed as active; the % refers to the signal ratio; further: % of control where 0% means no effect). Conditions: ME-180 (cervical carcinoma) HRE-bla reporter, beta-lactamase ratio, CoCl2, 17 h; activation: stronger effect = higher value. In short, it runs like this:
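HRE-bla ME-180 cells, overnight plating in Opti-MEM with 0.5% dialyzed FBS; cpd titration + EC50 CoCl2, 17 h, 37 degrees Celsius; CCF4 2.5 h RT; 460/530 nm ratio; AC50.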

A short description of experiment [11]: qHTS Assay for Lipid Storage Modulators (AID 1519). Conditions: Drosophila S3 cells, BODIPY lipid droplet/cell ratio, laser cytometry, cells loaded with oleic acid; for activity change, negative = inhibition: at 57.5 µM (top of the series). The method, boiled down:
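Cells seeded at 5,000 per well were treated with compounds over a concentration series and loaded with oleic acid (400 uM, as added). Lipid droplet fluorescence (488 nm excitation, 500-530 nm channel) was read by laser-scanning cytometry and normalized to 20 uM Triacsin C.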

Experiment [12] has as its target Cytochrome P450 2D6 (Homo sapiens) (UniProt P10635). Kind of experiment: qHTS Assay for Inhibitors and Substrates of Cytochrome P450 2D6 (AID 891; active means well fitted curve in the direction sought with a large enough effect; an effect the other way counts as inactive or inconclusive; further: nearly all actives have a fitted effect of over 60% in size; further: potency means the concentration at half of the fitted maximal effect). As to conditions: recombinant CYP2D6, luciferin-ME EGE luminescence; series mostly up to 57.1 µM. In short, it runs like this: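 Luminescent read-out of luciferin formed by 5 nM human CYP2D6 demethylating 30 uM Luciferin-ME EGE (Km level) over 60 min at room temperature after NADPH regeneration addition. Data normalized to full inhibition by 1.43 uM quinidine.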

The target in experiment [13] is Cytochrome P450 2C19 (Homo sapiens) (UniProt P33261). Kind of experiment: qHTS Assay for Inhibitors and Substrates of Cytochrome P450 2C19 (AID 899; active means well fitted curve in the direction sought with a large enough effect; an effect the other way counts as inactive or inconclusive; further: on the % scale 0 is the no-effect control and ±100 the full control effect; nearly all actives have a fitted effect of over 60% in size). Conditions: recombinant CYP2C19, luciferin-H EGE luminescence; series mostly up to 57.1 µM. The method, boiled down:
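NADPH-dependent conversion of Luciferin-H EGE (10uM, at KM) by 5nM enzyme in 50mM KPO4, 60 min at 37C following 10 min compound preincubation. Stopped with luciferin detection buffer; luminescence read after 20 min.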

In experiment [14] the target is Cytochrome P450 3A4 (Homo sapiens) (UniProt P08684). Kind of experiment: qHTS Assay for Inhibitors and Substrates of Cytochrome P450 3A4 (AID 884; active means well fitted curve in the direction sought with a large enough effect; an effect the other way counts as inactive or inconclusive; further: on the % scale 0 is the no-effect control and ±100 the full control effect; nearly all actives have a fitted effect of over 50% in size). As to conditions: recombinant CYP3A4, Luciferin-PPXE luminescence; series mostly up to 57.1 µM. In short, it runs like this:
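Luminescent readout of luciferin produced by CYP3A4 (20 nM) dealkylation of Luciferin-PPXE, 25 uM (its KM). NADPH-driven reaction ran 60 min at RT after 10 min compound preincubation; data scaled to 57 uM ketoconazole as 100% inhibition.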

The nature of experiment [15]: NFAT Signaling Pathway (AID 444; active means well fitted curve in either direction with a large enough effect, not every such curve was filed as active;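 further: carbachol stimulus at about its EC50 of 1 µM final; on the % scale 0 is the no-effect control and ±100 the full control effect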). As to conditions: Jurkat NFAT-bla M1, carbachol, beta-lactamase ratio, 5 h; at 7.69 µM (top of the series) unless noted. The method, boiled down: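 Jurkat cells carrying an NFAT-driven β-lactamase reporter and co-transfected muscarinic M1 receptor were treated with compound plus carbachol (1 uM final, an EC50 level) for 5 h at 37 °C. CCF4 loading followed for 1 h at RT; 460/530 nm ratio gave %activity.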

[16] abbreviates: measured here: cell count channel max response.
[17] abbreviates: measured here: lipid channel max response.

Records with an inconclusive call do not appear. Calls of active or inactive are those of the source. Unless noted, the call rests on the fitted dose curve.

Cytochrome P450 3A4 (Homo sapiens), sequence (P08684 whole entry, looked up): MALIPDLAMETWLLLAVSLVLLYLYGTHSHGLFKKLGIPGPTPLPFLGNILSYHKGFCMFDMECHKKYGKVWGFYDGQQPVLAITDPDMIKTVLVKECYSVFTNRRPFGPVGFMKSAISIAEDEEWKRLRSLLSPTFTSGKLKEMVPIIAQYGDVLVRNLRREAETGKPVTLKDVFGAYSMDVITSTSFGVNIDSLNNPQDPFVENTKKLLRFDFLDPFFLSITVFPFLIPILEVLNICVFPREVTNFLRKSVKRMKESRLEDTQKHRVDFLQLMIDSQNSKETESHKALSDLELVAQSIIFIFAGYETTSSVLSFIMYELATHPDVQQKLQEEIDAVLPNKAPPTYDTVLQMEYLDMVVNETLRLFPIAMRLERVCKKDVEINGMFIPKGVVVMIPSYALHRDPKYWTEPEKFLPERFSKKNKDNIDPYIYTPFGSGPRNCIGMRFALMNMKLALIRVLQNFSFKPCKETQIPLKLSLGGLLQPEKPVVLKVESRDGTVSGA
3',5'-cyclic-AMP phosphodiesterase 4B (Homo sapiens), sequence (Q07343 whole entry, looked up): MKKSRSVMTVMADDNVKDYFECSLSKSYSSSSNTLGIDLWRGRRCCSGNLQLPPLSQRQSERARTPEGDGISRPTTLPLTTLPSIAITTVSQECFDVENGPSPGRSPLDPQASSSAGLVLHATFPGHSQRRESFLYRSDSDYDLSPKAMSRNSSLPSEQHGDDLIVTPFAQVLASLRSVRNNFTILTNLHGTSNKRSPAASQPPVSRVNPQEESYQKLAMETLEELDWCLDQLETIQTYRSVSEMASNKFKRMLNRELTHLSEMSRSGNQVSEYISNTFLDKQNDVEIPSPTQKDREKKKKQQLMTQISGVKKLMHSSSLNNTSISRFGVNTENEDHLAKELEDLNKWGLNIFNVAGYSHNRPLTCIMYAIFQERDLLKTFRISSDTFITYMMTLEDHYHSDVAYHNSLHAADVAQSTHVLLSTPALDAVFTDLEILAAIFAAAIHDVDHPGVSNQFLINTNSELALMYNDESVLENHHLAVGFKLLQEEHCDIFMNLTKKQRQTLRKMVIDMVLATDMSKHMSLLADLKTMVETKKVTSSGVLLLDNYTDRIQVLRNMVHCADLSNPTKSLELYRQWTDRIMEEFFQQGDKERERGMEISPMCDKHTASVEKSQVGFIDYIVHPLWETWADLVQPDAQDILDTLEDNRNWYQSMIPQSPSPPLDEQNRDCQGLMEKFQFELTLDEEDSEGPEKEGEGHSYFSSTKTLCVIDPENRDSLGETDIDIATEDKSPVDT
Cytochrome P450 1A2 (Homo sapiens), sequence (P05177 whole entry, looked up): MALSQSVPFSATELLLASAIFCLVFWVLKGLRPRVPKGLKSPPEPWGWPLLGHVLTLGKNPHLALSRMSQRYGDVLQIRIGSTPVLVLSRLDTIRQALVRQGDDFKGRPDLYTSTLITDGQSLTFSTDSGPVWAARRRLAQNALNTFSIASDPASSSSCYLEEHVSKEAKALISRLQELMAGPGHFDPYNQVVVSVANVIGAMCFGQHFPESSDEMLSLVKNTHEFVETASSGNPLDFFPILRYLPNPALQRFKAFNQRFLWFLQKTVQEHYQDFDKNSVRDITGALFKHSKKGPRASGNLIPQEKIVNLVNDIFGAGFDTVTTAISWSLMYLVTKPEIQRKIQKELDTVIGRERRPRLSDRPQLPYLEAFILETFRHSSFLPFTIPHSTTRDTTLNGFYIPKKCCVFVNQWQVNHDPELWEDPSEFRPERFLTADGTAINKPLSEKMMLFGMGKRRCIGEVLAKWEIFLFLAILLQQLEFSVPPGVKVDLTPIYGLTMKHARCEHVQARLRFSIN
Cytochrome P450 2D6 (Homo sapiens), sequence (P10635 whole entry, looked up): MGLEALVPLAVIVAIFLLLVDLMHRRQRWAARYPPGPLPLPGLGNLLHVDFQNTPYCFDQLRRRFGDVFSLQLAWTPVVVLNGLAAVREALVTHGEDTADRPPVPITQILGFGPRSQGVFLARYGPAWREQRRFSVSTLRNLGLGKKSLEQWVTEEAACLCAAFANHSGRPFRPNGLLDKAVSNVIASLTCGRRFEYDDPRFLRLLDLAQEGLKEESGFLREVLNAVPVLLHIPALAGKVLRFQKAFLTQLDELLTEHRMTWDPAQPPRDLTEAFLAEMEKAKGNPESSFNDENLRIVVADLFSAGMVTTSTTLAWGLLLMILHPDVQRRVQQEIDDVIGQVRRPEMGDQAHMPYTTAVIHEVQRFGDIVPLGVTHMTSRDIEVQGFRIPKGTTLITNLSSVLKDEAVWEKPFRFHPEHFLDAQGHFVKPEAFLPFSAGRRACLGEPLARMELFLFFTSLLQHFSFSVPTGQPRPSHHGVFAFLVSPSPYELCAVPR
Lysosomal acid glucosylceramidase (Homo sapiens), sequence (P04062 whole entry, looked up): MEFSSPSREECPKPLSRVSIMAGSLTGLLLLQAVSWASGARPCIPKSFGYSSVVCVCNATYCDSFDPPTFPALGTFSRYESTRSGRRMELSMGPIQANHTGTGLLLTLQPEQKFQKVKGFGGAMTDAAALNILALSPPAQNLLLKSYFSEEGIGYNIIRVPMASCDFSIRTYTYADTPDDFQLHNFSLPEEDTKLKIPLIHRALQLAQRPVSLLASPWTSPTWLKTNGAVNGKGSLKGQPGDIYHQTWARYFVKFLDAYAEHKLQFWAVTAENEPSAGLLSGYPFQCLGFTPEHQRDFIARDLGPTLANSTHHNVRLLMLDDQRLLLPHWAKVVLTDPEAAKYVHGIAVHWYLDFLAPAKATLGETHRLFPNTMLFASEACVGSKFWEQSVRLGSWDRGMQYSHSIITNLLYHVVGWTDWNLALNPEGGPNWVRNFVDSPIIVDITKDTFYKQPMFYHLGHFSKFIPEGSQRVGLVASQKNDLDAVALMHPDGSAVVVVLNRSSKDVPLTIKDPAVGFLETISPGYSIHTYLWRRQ
Cytochrome P450 2C19 (Homo sapiens), sequence (P33261 whole entry, looked up): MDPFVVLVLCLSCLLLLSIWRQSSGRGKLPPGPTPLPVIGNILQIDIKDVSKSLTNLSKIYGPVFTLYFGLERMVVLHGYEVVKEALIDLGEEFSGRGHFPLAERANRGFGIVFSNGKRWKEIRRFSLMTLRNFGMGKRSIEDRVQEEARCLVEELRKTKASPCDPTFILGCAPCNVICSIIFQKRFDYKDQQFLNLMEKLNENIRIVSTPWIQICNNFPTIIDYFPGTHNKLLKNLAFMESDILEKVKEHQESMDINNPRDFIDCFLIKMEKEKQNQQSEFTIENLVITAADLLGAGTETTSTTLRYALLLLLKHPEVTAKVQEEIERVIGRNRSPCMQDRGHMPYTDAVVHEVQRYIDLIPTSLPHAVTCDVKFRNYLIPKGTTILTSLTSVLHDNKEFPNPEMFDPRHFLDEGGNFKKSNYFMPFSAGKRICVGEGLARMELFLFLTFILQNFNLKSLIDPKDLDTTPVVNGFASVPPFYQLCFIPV

As to `O=c1cnc2cnc(N3CCOCC3)nc2n1C[C@H]1CCCO1`, the Potency was > 11.4 µM (inactive) in [1], 10 µM (active) in experiment [3], > 9.22 µM (inactive) in experiment [5] and > 46 µM (inactive) in [6]. The values for the activity change, negative = inhibition in [2] and in [11] were 2.78% (inactive) and 5.43% (inactive), respectively. Moreover, in [4], the activity, negative = inhibition was -3.88% (inactive). For the same molecule, the Potency result in experiment [7], in experiment [8] and in [9] was “inactive” each time. Moreover, the activation in [10] was 9.58% (inactive). Also, the figures for the max response in experiment [11] (setting [16]) and in experiment [11] (setting [17]) were 13.3% and 22.5%, respectively.
With `FC(F)(F)c1cc(CN2CC[C@@]3(CCCNC3)C2)cc(C(F)(F)F)c1`, the results for the Potency in experiment [1] and in [6] were > 11.4 µM (inactive) and > 46 µM (inactive), respectively. The activity change, negative = inhibition in [2] was 7.88% (inactive); in experiment [11] it was 1.16% (inactive). For the same molecule, the Potency entry in [3], in experiment [7], in experiment [9], in experiment [12] and in experiment [13] was “inactive” each time. Further, the activity, negative = inhibition in experiment [4] is 4.03% (inactive). Also, the values for the max response in experiment [11] (setting [16]) and in experiment [11] (setting [17]) were 8.55% and 10.6%, respectively.
For the molecule `COCC(=O)N1CCC2(CC1)CN(Cc1nccs1)C2`, the Potency in experiment [1] was > 11.4 µM (inactive); in experiment [6], > 46 µM (inactive). The activity change, negative = inhibition in experiment [2] is -21.4% (inactive); in experiment [11], 3.6% (inactive). In addition, the Potency result in experiment [3], in [7], in experiment [8], in [14], in [12] and in experiment [13] was “inactive” each time. Besides, the max response was determined as 4.27% in experiment [11] (setting [16]) and 13.5% in experiment [11] (setting [17]).
In the case of `COc1ccc(NC(=O)N2CCCC3(CCN(C(=O)c4cc(C(F)(F)F)cc(C(F)(F)F)c4)CC3)C2)cc1`, the Potency is > 11.4 µM (inactive) in experiment [1] and > 46 µM (inactive) in [6]. Besides, the activity change, negative = inhibition was -9.5% (inactive) in experiment [2], 12.1% (inactive) in experiment [15] and 6.29% (inactive) in experiment [11]. Further, the Potency entry in experiment [3], in [7], in experiment [8] and in experiment [9] was “inactive” each time. Besides, the activity, negative = inhibition in experiment [4] was -15.1% (inactive). In addition, the max response in experiment [11] (setting [16]) was found to be 9.63%; in experiment [11] (setting [17]), 18.5%.
Turning to `N#Cc1ccc(CN2CCC3(CC2)CCN(S(=O)(=O)c2ccccc2)CC3)cc1`, the Potency in experiment [1] is > 11.4 µM (inactive); in [6], > 46 µM (inactive). Also, the activity change, negative = inhibition in experiment [2] was -18.1% (inactive); in [11], -0.545% (inactive). For the same molecule, the Potency entry in experiment [3], in [7], in experiment [8] and in experiment [9] was “inactive” throughout. Moreover, the activity, negative = inhibition in [4] is 1.33% (inactive). Besides, the max response in experiment [11] (setting [16]) was 11.7%; in experiment [11] (setting [17]) it was 10.8%.
In the case of `O=C(c1cccc(F)c1)N1CCC2(CC1)CCN(C(c1ccccc1)c1ccccc1)CC2`, the Potency in [1] is > 11.4 µM (inactive); in [3] it was 10 µM (active); in experiment [6], > 46 µM (inactive); in [9], 5.01 µM (active); in experiment [12], 3.16 µM (active). The activity change, negative = inhibition was 2.86% (inactive) in experiment [2] and 4.65% (inactive) in [11]. The activity, negative = inhibition in experiment [4] was -6.67% (inactive). In addition, the Potency result in experiment [7], in experiment [8] and in experiment [14] was “inactive” each time. In addition, the max response came out at 12.8% in experiment [11] (setting [16]) and 19.8% in [11] (setting [17]).
Consider `N#CCCn1c(=O)c(-c2ccc(Cl)cc2)nc2cnc(Oc3cccc(Cl)c3)nc21`, for which the Potency was > 11.4 µM (inactive) in experiment [1], > 9.22 µM (inactive) in experiment [5] and > 46 µM (inactive) in experiment [6]. Besides, the activity change, negative = inhibition is 23.4% (inactive) in [2], 14.7% (inactive) in experiment [15] and 4.13% (inactive) in experiment [11]. The Potency entry in experiment [3], in experiment [7] and in [8] was “inactive” in each case. Also, the results for the max response in experiment [11] (setting [16]) and in experiment [11] (setting [17]) were 4.81% and 10.2%, respectively.
